Results published in ChEMBL document CHEMBL3433997, “St. Jude Leishmania screening dataset” (2016).

What was measured:
Format in all cases: functional
[1] = target: Solute carrier family 2, facilitated glucose transporter member 1 (Homo sapiens) (UniProt P11166); test: ST_JUDE_LEISH: Cytotoxicity at 2uM final concentration against transgenic Leishmania Mexicana promastigotes LmGLUT1 that are glucose transport deficient and complemented with the human glucose transporter GLUT1. Activity is measured by DNA content using SYBR green in vitro
[2] = target: Hexose transporter 1 (Plasmodium falciparum) (UniProt O97467); test: ST_JUDE_LEISH: Cytotoxicity at 2uM final concentration against transgenic Leishmania Mexicana promastigotes LmPfHT that are glucose transport deficient and complemented with the Plasmodium falciparum hexose transporter. Activity is measured by DNA content using SYBR green in vitro
[3] = target: Glucose transporter (Leishmania mexicana) (UniProt O61059); test: ST_JUDE_LEISH: Cytotoxicity at 2uM final concentration against transgenic Leishmania Mexicana promastigotes LmGT2 that are glucose transport deficient and complemented with the L. Mexicana glucose transporter 2. Activity is measured by DNA content using SYBR green in vitro

Sequence of Solute carrier family 2, facilitated glucose transporter member 1 (Homo sapiens) (P11166 whole entry): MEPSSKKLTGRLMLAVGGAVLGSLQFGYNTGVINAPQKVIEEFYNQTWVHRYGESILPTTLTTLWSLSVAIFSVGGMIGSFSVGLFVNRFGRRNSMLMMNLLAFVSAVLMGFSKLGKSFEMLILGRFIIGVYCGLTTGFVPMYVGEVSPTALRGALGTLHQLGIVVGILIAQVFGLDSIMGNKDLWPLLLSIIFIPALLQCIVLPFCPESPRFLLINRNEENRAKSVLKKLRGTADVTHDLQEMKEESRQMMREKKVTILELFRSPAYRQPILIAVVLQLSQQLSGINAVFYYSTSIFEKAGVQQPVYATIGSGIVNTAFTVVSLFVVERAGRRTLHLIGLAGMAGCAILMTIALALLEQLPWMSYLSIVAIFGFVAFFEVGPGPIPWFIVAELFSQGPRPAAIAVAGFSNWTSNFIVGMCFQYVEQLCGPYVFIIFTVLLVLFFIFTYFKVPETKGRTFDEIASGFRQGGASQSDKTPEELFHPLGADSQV

SMILES | inhibition [1] | inhibition [2] | inhibition [3]
COc1ccc([N+](=O)[O-])cc1N(Cc1ccccc1-c1ccccc1)S(=O)(=O)c1ccc(C(F)(F)F)cc1[N+](=O)[O-] | 8.36% | 5.46% | -1.25%
O=C(c1ccc(Br)o1)N1N=C(c2cccs2)CC1c1ccc(Br)cc1 (stereo not given) | 5.77% | 7.79% | 3.94%
COc1cccc(-c2ccc(O)c(CNCCc3cccc(F)c3)c2)n1 | -0.7% | 3.14% | 2%
CC(C)(C)c1ccc(CN2CCCCC(NC(=O)c3cc(-c4ccccc4Cl)cs3)C2)cc1 (stereo not given) | 2.83% | 3.91% | 1%
Cc1cccc(Cl)c1S(=O)(=O)Nc1cccc(CCN2CCC(N3CCCCC3)CC2)c1 | -0.03% | -0.24% | -2.34%
Cc1ccccc1C1CCN(C2CCC(NC(=O)/C=C/c3ccccc3C(F)(F)F)CC2)CC1 (stereo not given) | 3.47% | -0.14% | 4.39%
CN1Cc2cc(NC(=O)/C=C/c3ccccc3Cl)ccc2C(C)(C)C1 | 10.7% | 8.21% | 6.98%
O=c1ccccn1CCCC1CCCCN1 (stereo not given) | 12.2% | 12.2% | 13.5%
Cn1cncc1CCN(Cc1ccc(-c2ccc(C(F)(F)F)cc2)cc1)C(=O)Cn1c(SCc2cccc(F)c2F)cc(=O)c2ccccc21 | 4.77% | 1.65% | 2.14%
COC(=O)c1ccc(C2OC3(C(=O)c4ccccc4C3=O)C(OC)=C2Cl)cc1C(C)=O (stereo not given) | -2.44% | -0.79% | -0.7%
O=C(c1ccc(-c2ccc(Cl)cc2)o1)N1CCc2cc3nccc(N4CCN5CCC[C@H]5C4)c3cc21 | -1.09% | 0.64% | 0.64%
COc1cc(NC(=O)C(c2ccc(Cl)cc2)C(C)C)cc(OC)c1 (stereo not given) | 2.88% | 2.55% | 1.33%
c1cncc(NCc2ccc(-c3cc4ccncc4cc3OC3CCNCC3)s2)c1 | 4.74% | 5.2% | 4.54%
CC(C)(C)CN1C(=O)C(c2ccccc2)(c2ccccc2)N=C1N | 2.88% | 2.58% | 1.88%
CC(=O)c1cccc(NC(=O)NC2CCN(c3ccnc(Nc4ccc(F)cc4)n3)C2)c1 (stereo not given) | -1.36% | -0.93% | -0.03%
COc1ccc(NC(=O)CCNc2cc(C)nc(NCc3ccccc3C)n2)cc1 | 5.23% | 5.4% | 3.93%
O=C(CSc1nnc(-c2ccccc2Br)[nH]1)c1c[nH]c2ccccc12 | -0.5% | -0.7% | 1.98%
O=C(N[C@@H](CC1CCCCC1)C(=O)NCCN1CCCCC1)c1ccc(O)c(-c2ccc(Cl)c(Cl)c2)c1 | 0.75% | 1.44% | 0.7%

SMILES | inhibition [1] | inhibition [2] | inhibition [3]
Cc1cc(Nc2ccccc2)nc(NCCOc2ccccc2)n1 | 5.53% | 8.42% | 2.95%
Cc1cccc(CNc2nc(C)cc(N[C@@H](CC(C)C)C(=O)NCCOc3ccccc3)n2)c1 | 4.29% | 5.38% | 2.08%
Cc1ccc(S(=O)(=O)N(CCCN2CCN(C)CC2)Cc2csc(-c3ccc(CNCc4ccccc4)cc3)n2)cc1 | 9.12% | 7.67% | 9.91%
COc1ccc2nccc([C@@H](O)CN3CCC(NC(=O)c4cc5ccccc5[nH]4)CC3)c2c1 | 36% | 55.7% | 38.7%
O=C(Nc1ccc(N2CCN(c3ncccc3C(F)(F)F)CC2)nc1)c1cccs1 | 2.6% | 3.03% | 0.38%
COc1nc2c(CCN3CCC(NCc4ccc5c(c4)NCCO5)CC3)c(Cl)cnc2cc1F | 14.1% | 9.24% | 2.35%
O=C(Nc1cccc(CN2CCCN(Cc3ccc(O)cc3)CC2)c1)c1cc2ccccc2s1 | -1.48% | 1.71% | -2.92%
Cc1cc(F)ccc1Nc1nc(N(C)c2ccccc2)c2cc(OCCCN(C)C)ccc2n1 | 2.53% | 3.15% | 4.25%
COc1ccc(C(=O)N2CCC(C(=O)NC(C)c3ccc(-n4ccnc4)cc3)CC2)c2ccccc12 (stereo not given) | -1.06% | -0.1% | -0.59%
CCc1cn2c3c(cc(C(=O)N[C@@H](Cc4ccccc4)[C@H](O)CNC4CCOCC4)cc13)N(C(C)C)S(=O)(=O)CC2 | -1.49% | 3.8% | 0.93%
Cc1cc(-c2ccc(CN3Cc4ccccc4C3)cc2)ccc1S(=O)(=O)NCCN1CCCC1 | 40.3% | 17.2% | 11%
CCNc1cc(CCCC(=O)OCC)nc(Nc2ccc(C)cc2)n1 | 10.3% | 13% | 10.3%
COc1ccc2nccc([C@@H](O)CN3CCC(NC(=O)/C=C/c4ccc(Cl)c(C(F)(F)F)c4)CC3)c2c1 | 5% | 4.74% | -1.23%
O=C(/C=C/c1ccc(Cl)c(Cl)c1)N1CCC(C(O)CN2CCC(c3c[nH]c4ccccc34)CC2)CC1 (stereo not given) | 2.18% | 1.82% | 0.09%
Cc1noc(C)c1-c1cccc(CNCc2ccc(-c3ccc(-c4nc5cc(C(F)(F)F)ccc5[nH]4)cc3)cc2)c1 | 5.36% | 4.54% | 4.2%
NS(=O)(=O)c1cccc(-c2ccc3nccc(-c4cccc(S(N)(=O)=O)c4)c3c2)c1 | 2.86% | 0.59% | -1.04%
CCCc1cc(C(C)=O)ccc1OCCCON1C(=N)N=C(N)NC1(C)C | 22.1% | 29.3% | 20.5%
